KCNQ2 inh = KCNQ2 (rat) channel inhibition; O88943; CHO-K1 KCNQ2, FluxOR thallium flux, 20 min; stronger effect = lower value; B-score at 10 µM; actives 1.1% (n = 310,000);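 active = fluorescence ratio B-score at most minus 3 library SDs, with starting brightness B-score within 2 library SDs, cut at about -5.5 in these data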
KCNQ2 pot = enhances the rat KCNQ2 potassium channel. CHO-K1 KCNQ2, FluxOR thallium flux fluorescence; stronger effect = higher value. B-score at 10 µM. actives 0.54% (n = 310,000). AID 2239;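 active = fluorescence ratio B-score at least 3 SD of library B-scores, with initial fluorescence B-score within 3 of them, cut at about 5.3 in these data; same plate scores as AID 2156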;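 also: B-score of peak minus minimum over baseline fluorescence ratio after K+ and Tl+ stimulus; positive B-score means potentiation of KCNQ2 with more thallium influx and brighter signal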
KCNQ2 inh conf = rat KCNQ2 channel inhibition, confirmatory screen; shares compounds with KCNQ2 inh; AID 493025; activity change, negative = inhibition, % at 10 µM; actives 57% (n = 1,000); KCNQ2-expressing cells, thallium flux; stronger effect = lower value;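 also: 0% = vehicle wells and values are ratio percent relative to vehicle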
KCNQ1 spec = selectivity of KCNQ2 inhibitors against human KCNQ1 | shares compounds with KCNQ2 inh | KCNQ1-expressing cells, FluxOR thallium flux fluorescence; stronger effect = lower value | activity change, negative = inhibition, % at 10 µM | actives 15% (n = 1,000);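 active = activity change at least 3 SD of negative controls below their mean in both duplicate wells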;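 also: CHO cells stably transfected with KCNQ1 and depolarized by potassium stimulus; peak minus minimum fluorescence over baseline after thallium addition; 0% = vehicle negative control and -100% = blank without thallium stimulus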
Target sequence (P51787 whole entry, looked up): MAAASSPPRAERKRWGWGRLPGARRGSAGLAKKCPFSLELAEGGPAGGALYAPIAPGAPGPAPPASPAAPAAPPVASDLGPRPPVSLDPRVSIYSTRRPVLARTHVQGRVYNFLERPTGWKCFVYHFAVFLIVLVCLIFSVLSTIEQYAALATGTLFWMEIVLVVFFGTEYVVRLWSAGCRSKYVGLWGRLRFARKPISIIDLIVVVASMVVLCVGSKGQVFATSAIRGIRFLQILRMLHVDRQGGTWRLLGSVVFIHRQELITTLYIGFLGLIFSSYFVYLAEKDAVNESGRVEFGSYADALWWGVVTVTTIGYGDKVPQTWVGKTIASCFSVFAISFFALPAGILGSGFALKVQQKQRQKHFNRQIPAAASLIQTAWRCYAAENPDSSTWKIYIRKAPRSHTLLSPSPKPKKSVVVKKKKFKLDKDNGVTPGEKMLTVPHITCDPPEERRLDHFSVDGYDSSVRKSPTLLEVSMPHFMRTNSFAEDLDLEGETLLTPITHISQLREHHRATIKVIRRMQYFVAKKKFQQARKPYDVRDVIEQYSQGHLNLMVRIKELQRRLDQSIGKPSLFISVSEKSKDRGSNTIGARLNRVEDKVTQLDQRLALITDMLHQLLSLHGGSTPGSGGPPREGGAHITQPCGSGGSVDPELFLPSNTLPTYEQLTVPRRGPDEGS
CHO parental ctr = activity in parental CHO cells lacking KCNQ2; AID 493029; activity change, % at 10 µM; thallium flux counter-screen; stronger effect = lower value; actives 14% (n = 1,000); shares compounds with KCNQ2 inh;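 also: 0% = vehicle negative controls with stimulus buffer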
KCNQ2 inh confirm = confirmation of rat KCNQ2 potassium channel inhibitors | shares compounds with KCNQ2 inh | actives 49% (n = 550) | KCNQ2-expressing cells, automated patch clamp current | calls only at 10 µM
An asterisk follows results filed as active; i = inactive; x = no result given; + = active, no number. Shown are actives, neighbours in structure and some others; about 1.6% of the full set was active somewhere. Unless noted, no rule for the calls is given here.

SMILES	KCNQ2 inh	KCNQ2 pot	KCNQ2 inh conf	KCNQ1 spec	CHO parental ctr	others
N#Cc1c(NC2CCCCC2)nc(-c2ccco2)c2c1CCCC2	-7.05*	-7.05	-34.5%*	i	i	KCNQ2 inh confirm=i
COc1ccc(Br)cc1CNC(=O)CN1C(=O)C(c2ccccc2)Oc2cccnc21 (configuration not stated)	-7*	-7	-26.0%*	i	i	KCNQ2 inh confirm=+
Cc1ccc2c(C(=O)CN3CC(C)CC(C)C3)c(C)[nH]c2c1 (configuration not stated)	i	0.24	x	x	x
O=C(NCC(=O)N(c1ccccc1)C(C(=O)NC1CCCCC1)c1cccnc1)c1ccco1 (configuration not stated)	i	x	x	x	x
COc1ccc(CCN(Cc2cc3cc(C)cc(C)c3nc2Cl)C(=O)C2CC2)cc1	-8.59*	-8.59	-32.0%*	i	i	KCNQ2 inh confirm=i
COc1ccc(-n2nc3c(c2NC(=O)C(C)Oc2ccccc2)CS(=O)C3)cc1 (configuration not stated)	i	x	x	x	x
COc1ccc2[nH]cc(CCNC(=O)Cc3ccc(Cl)cc3)c2c1	i	0.36	x	x	x
O=C(CCn1c(=O)oc2ccccc21)N(Cc1ccccc1)c1ccccc1	-11.3*	-11.3	-31.5%*	i	i	KCNQ2 inh confirm=+
Cc1cnc(CN(C)Cc2nc(Cc3cccc(C(F)(F)F)c3)no2)[nH]1	i	x	x	x	x
CN1CCN(C(=O)c2ccc3c(c2)N(Cc2ccc(F)cc2)C(=O)c2ccccc2S3=O)CC1 (configuration not stated)	i	x	x	x	x
CCOc1ccc(CN2C(=O)CC(=O)N(S(=O)(=O)c3ccc(OCC)cc3)C2=O)cc1	i	x	x	x	x
O=C(c1cccc(Cl)c1)N1CCC(=O)N(C(COCc2cccc(Cl)c2)Cc2ccccc2)CC1 (configuration not stated)	i	x	x	x	x
COc1cc(C(=O)O[C@H]2CC(C)=CC[C@@]3(C)CC[C@@](O)(C(C)C)[C@H]23)ccc1O	i	x	x	x	x
Cc1nc(N2CCN(Cc3ccccc3)CC2)nc2c1C(=O)CC(c1ccco1)C2 (configuration not stated)	-9.63*	-9.63	i	i	i
Cc1ccc(CNS(=O)(=O)c2c(C)[nH]c(C)c2C(=O)N2CCCCC2)o1	i	1.52	x	x	x
CCOc1cc(CNCCO)cc(Br)c1OCc1ccc(Cl)cc1	-8.06*	-8.06	i	i	i
CCOC(=O)N1CCc2c(sc3c2c(=O)n(Cc2ccccc2)c(=O)n3Cc2ccccc2F)C1	-11.6*	-11.6	i	i	i
Cc1ccc(N(CC(=O)NCc2ccc(F)cc2)C(=O)c2csnn2)cc1C	i	1.52	x	x	x
O=C(NCc1ccccc1)c1cccc(COc2cc(Cl)ccc2Cl)c1	i	x	x	x	x
COc1ccc(-c2nnc(SCC(=O)N/N=C/c3ccccc3C(=O)O)n2-c2ccccc2)cc1	i	0.12	x	x	x
COc1ccccc1CC(=O)Nc1cccc2ccccc12	i	x	x	x	x
CCCCc1cc(=O)oc2cc(C)cc(OCC(=O)NCc3ccccn3)c12	i	x	x	x	x
COc1cccc(NC(=O)C(=O)NCCCN2CCCC2=O)c1	i	0.4	x	x	x
CCOc1ccc(-c2nc(CSCC(=O)NC3CCCc4ccccc43)c(C)o2)cc1 (configuration not stated)	-8.84*	-8.84	-40.0%*	-37.0%*	-36.0%*	KCNQ2 inh confirm=+
COc1cc(Cl)cc(CN2CCC(CCC(=O)NC3CC3)CC2)c1OC	i	x	x	x	x
SMILES	KCNQ2 inh	KCNQ2 pot	KCNQ2 inh conf	KCNQ1 spec	CHO parental ctr	others
Cc1cc(NC(=O)c2cc(-c3cccc(OCC(C)C)c3)nc3ccccc23)no1	-11.3*	-11.3	-20.5%*	i	i	KCNQ2 inh confirm=i
Cc1cccc(N2CCN(C(=O)C34CC5CC(CC(C5)C3)C4)CC2)c1C	-7.3*	-7.3	-19.5%*	i	i	KCNQ2 inh confirm=i
COC(=O)c1ccc(OC(C)C(=O)c2ccc(C)cc2)cc1 (configuration not stated)	i	x	x	x	x
CC(C)(C)NC(=O)c1cnn(-c2ccccc2)c1NC(=O)c1ccccc1	i	x	x	x	x
Cc1cnc(NC(=O)CC(C)c2ccccc2)s1 (configuration not stated)	i	1	x	x	x
O=C(NCCN1CCOCC1)c1ccc(=O)n(Cc2ccc(Cl)cc2)c1	i	0.4	x	x	x
CC1=Nc2ccccc2/C1=C/c1sc(=N)n(-c2nccs2)c1O	-9.89*	-9.89	-52.0%*	-61.5%*	-57.0%*	KCNQ2 inh confirm=i
Cc1ccc(C(C)C)c(OCCN)c1	i	0.89	x	x	x
CCCCc1nc2ccccc2c(=O)n1NC(=O)c1c(O)c2c(n(CC(C)C)c1=O)CCCC2	i	x	x	x	x
COc1ccccc1C(=O)NCC(c1cccs1)N1CCc2ccccc21 (configuration not stated)	-7.15*	-7.15	i	i	i
COc1ccc(NC(=O)C2(S(=O)(=O)c3ccc(C)cc3)CC2)cc1OC	i	0.72	x	x	x
S=c1nccc(-c2ccc(Cl)cc2)[nH]1	i	x	x	x	x
CC1CCN(S(=O)(=O)c2nnc(NC(=O)COc3ccccc3)s2)CC1	i	x	x	x	x
COc1ccccc1CNC(=O)C(CC(C)C)NC(=O)C1CCC(C)CC1 (configuration not stated)	-8.17*	-8.17	-28.0%*	i	i	KCNQ2 inh confirm=+
CCCCc1ncc(CN2CCC(CC3CCCCO3)(C(=O)OCC)CC2)[nH]1 (configuration not stated)	i	0.83	x	x	x
O=c1c2ccccc2[nH]c(=S)n1CCN1CCCCC1	i	0.03	x	x	x
CCCS(=O)(=O)N1CCC(C(=O)Oc2ccc(OC)cc2)CC1	i	x	x	x	x
Cc1ccc(S(=O)(=O)N(CC(=O)NCCC2=CCCCC2)Cc2ccccc2)cc1	-10.8*	-10.8	-30.0%*	i	i	KCNQ2 inh confirm=i
COc1ccc(C(=O)C/C(=C\C(=O)c2ccc(C)cc2)c2ccccc2)cc1	-7.67*	-7.67	i	i	i
COc1ccc(NC(=O)CN2C(=O)NC3(CC(C)CC(C)(C)C3)C2=O)cc1S(=O)(=O)N1CCCCC1 (configuration not stated)	-8.89*	-8.89	i	i	i
O=C(Nc1cccc(C(F)(F)F)c1)c1csc(-c2ccncc2)n1	i	0.48	x	x	x
O=C(c1ccco1)N(CCC(c1ccccc1)c1ccco1)Cc1ccccc1 (configuration not stated)	-7.66*	-7.66	-26.5%*	i	i	KCNQ2 inh confirm=+
Cc1ccc(NC(=O)CSc2nnc(-c3ccccn3)n2N)c(Br)c1	i	0.77	x	x	x
Cc1cc(Cl)c(OCCCCNC(C)(C)C)c(Br)c1	i	x	x	x	x
Cc1nc(NCC2CCCO2)c2nnn(Cc3c(F)cccc3Cl)c2n1 (configuration not stated)	i	0.06	x	x	x
COCCCN(C(=S)Nc1cc(Cl)cc(Cl)c1)C(C)c1ccccn1 (configuration not stated)	-8.52*	-8.52	i	i	i
COc1ccccc1N1CCN(C(=O)c2oc3cc(C)cc(C)c3c2C)CC1	-8.25*	-8.25	i	i	i
Cc1cccc(C)c1NC(=O)c1nc(S(=O)(=O)Cc2ccccc2)ncc1Cl	i	x	x	x	x
Cn1c(CO)cnc1-c1ccccc1	i	x	x	x	x

From PubChem BioAssay
